Source: PubChem (several laboratories)
A selection: hits, their analogues and other compounds. The true share with any hit is near 2.8%.
TNF necrop inh: blocks TNF-alpha induced death of Jurkat FADD-/- cells. Jurkat FADD-/- TNF necroptosis rescue, ATP luminescence, 24 h; 0 = TNF only, 100 = no-TNF cells. activation (protection from cell death), % at 10 µM. 220,000 compounds, 0.068% hits;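 active means activation, meaning protection from cell death, of at least 50% relative to plate controls; inactive means activation below 50%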;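 further: necroptosis triggered by 40 ng/mL TNF-alpha added together with compound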
Mcl1-Bid inh: disrupts binding of human Mcl-1 to Bid peptide; Q07820; TR-FRET Mcl-1/Bid-Dy647 peptide binding, 1536-well; inhibition, % at 21.7 µM; 220,000 compounds, 0.97% hits; AID 1021;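 active means compounds that cut the binding signal by more than half at the single screening dose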;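 further: His-tagged Mcl-1 with europium anti-His antibody binding Bid BH3 peptide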
Target sequence (Q07820 whole entry, looked up): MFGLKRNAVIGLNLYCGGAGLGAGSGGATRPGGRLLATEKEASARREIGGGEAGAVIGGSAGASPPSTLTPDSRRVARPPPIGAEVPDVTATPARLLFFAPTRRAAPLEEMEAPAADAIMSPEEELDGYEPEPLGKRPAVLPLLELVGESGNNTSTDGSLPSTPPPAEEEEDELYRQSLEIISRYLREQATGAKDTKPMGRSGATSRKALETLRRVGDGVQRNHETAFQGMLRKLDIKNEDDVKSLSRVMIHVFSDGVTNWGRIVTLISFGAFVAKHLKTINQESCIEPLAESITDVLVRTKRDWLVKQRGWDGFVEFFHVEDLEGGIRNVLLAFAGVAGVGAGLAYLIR
Mcl-1 Bim block: inhibitors of Bim-Mcl-1 interaction, human; Bead-based flow cytometry, Bim peptide-Mcl-1 binding; Q07820; inhibition, % at 10 µM; 190,000 compounds, 0.1% hits; in the data active means inhibition above about 40%
zVAD death inh: L929 zVAD cell death inhibition. L929 zVAD necroptosis rescue, ATP luminescence, 24 h; with zVAD 60 µM. viability rescue, % at 10 µM. 220,000 compounds, 0.38% hits. AID 1377;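 active means activation, scaled between plate controls, above about 75%, limit read from the data; inactive means activation under that limit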
Mcl1-Noxa inh: disrupts binding of human Mcl-1 to Noxa peptide | Q07820 | TR-FRET Mcl-1/Noxa peptide binding, 2 h | inhibition, % at 21.7 µM | 220,000 compounds, 1.5% hits;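 active means compounds that cut the protein-peptide binding signal by more than 50% relative to plate controls in a single-dose test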;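 further: His-tagged Mcl-1 with rhodamine Noxa BH3 peptide and terbium anti-His antibody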
m-calpain inh: blocks pig calpain II enzyme activity | inhibition, % at 16 µM | AID 1236 | purified calpain II, fluorogenic peptide substrate, 30 min | 220,000 compounds, 0.37% hits;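 active means inhibition above about 50%, limit read from the data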
Each line names hits and unclear results; the compound was inactive in the other large screens; ! = a repeat was not active.

Cc1ccc(C(=O)N2CC(=O)Nc3ccc(F)cc3C2c2ccccc2)cc1[N+](=O)[O-] (centres undefined)	none
C=CCn1c(SCc2ccc([N+](=O)[O-])cc2)nnc1C(C)NC(=O)c1ccccc1 (centres undefined)	Mcl1-Bid inh 93.6
O=C(C1=C(O)C(=O)N(c2ncccn2)C1c1cccc(Cl)c1)c1ccco1 (centres undefined)	Mcl1-Noxa inh 63.5
Cc1[nH]n(-c2ccccc2)c(=O)c1/C=N/NC(=O)c1cccc([N+](=O)[O-])c1	none
Cc1cc(C)c(S(=O)(=O)NCC2CCC(C(=O)NCc3ccccn3)CC2)c(C)c1 (centres undefined)	none
CCC(C)(C)n1nnnc1C(c1ccc(O)cc1)N1CCc2ccccc2C1 (centres undefined)	Mcl1-Noxa inh 59.4
O=C(CNc1cccc2ccccc12)N/N=C/C=C/c1ccco1	none
CC(C)c1ccc(/C=N/NC(=O)c2cc(-c3cccc([N+](=O)[O-])c3)n[nH]2)cc1	none (no result: Mcl-1 Bim block)
CCCCCCCCCCCCCCCC(O)C(N)CO (centres undefined)	Mcl1-Bid inh 66.3
CCCOc1ccc(N2CC(C(=O)NC(C)C)CC2=O)cc1 (centres undefined)	none
Cn1c(N)c(C(=O)COC(=O)C2CCCCC2)c(=O)n(C)c1=O	m-calpain inh 89.3
O=C(N/N=C/c1ccc(Cl)c([N+](=O)[O-])c1)c1ccc2nc[nH]c2c1	none
COc1ccc(C2CC(c3cccs3)=NN2S(C)(=O)=O)cc1OC (centres undefined)	none
CCN1CCCc2cc(CN(CCN3CCOCC3)C(=O)Nc3ccc(C)c(C)c3)ccc21	none
O=C(CCC(=O)OCc1ccc(Br)cc1)Nc1ccccc1	none
CC1CCN(CC(=O)NC(=O)NCc2ccccc2)CC1	none
NC(=O)c1nn(-c2ccccc2)nc1NC(=O)Cn1nnc(-c2ccccc2)n1	none
Cn1c(=O)c2c3c(sc2n2c(SCC(N)=O)nnc12)CC(C(C)(C)C)CC3 (centres undefined)	m-calpain inh 66
CNc1ccc(Br)cc(C(=O)/C=C/c2ccc3c(c2)OCO3)c1=O	Mcl1-Noxa inh 67.7
CNC(=O)/C(C#N)=C/c1c(N(Cc2ccccc2)Cc2ccccc2)nc2c(C)cccn2c1=O	Mcl-1 Bim block 90.0
Cc1cccc2cc(CNC3CCCC3)c(Cl)nc12	none
CCC(C)(C)n1nnnc1CN(Cc1ccco1)Cc1cc2cc3c(cc2[nH]c1=O)OCO3	none
Cc1ccc2nc3c(c(Nc4ccc5c(c4)OCCO5)c2c1)CCC3	Mcl1-Noxa inh 56.0
O=C(CCCCn1c(=O)c2ccccc2n(CC(=O)Nc2ccc(F)cc2)c1=O)NCc1ccco1	m-calpain inh 64
CSc1ccccc1NC(=O)CN(C1CCCCC1)S(C)(=O)=O	none
Cc1cc(C)c[n+](-c2nc3ccccc3nc2C(=C=[N-])C#N)c1	Mcl-1 Bim block 46!
O=C(COc1ccc(/C=N/NC(=O)c2cc3ccccc3o2)cc1Br)Nc1ccccc1	Mcl1-Bid inh 82.0
CCCCCCCCOC(=O)C1=C(C)Nc2nnnn2C1c1cccs1 (centres undefined)	m-calpain inh 50
O=C(CSc1nc2ccccc2c2nc3ccccc3n12)NCc1ccco1	Mcl1-Bid inh 85.5
COc1ccc(-c2csc(/C(C#N)=C\c3ccc(O)c([N+](=O)[O-])c3)n2)cc1OC	Mcl1-Bid inh 70, Mcl1-Noxa inh 102 (no result: Mcl-1 Bim block)
CCN1CCCc2cc(CN(CCN3CCOCC3)C(=S)Nc3cccc(C)c3)ccc21	Mcl1-Noxa inh 64
O=[N+]([O-])c1c(Nc2ccccn2)cc(Cl)c2nonc12	Mcl1-Noxa inh 57 (no result: Mcl-1 Bim block)
O=C(CCNc1ccc(F)cc1)c1cccc([N+](=O)[O-])c1	none
CCOc1ccc(NS(=O)(=O)c2ccc(NC(=O)c3cccnc3)c(OC)c2)cc1	none
COc1cc(Cl)c(C)cc1NC(=O)CSc1ccc(C)cc1	none
CCCC(=O)OCC(=O)Nc1ccc2[nH]c(=O)[nH]c2c1	none
O=C(CN1C(=O)/C(=C2\SC(=S)N(C3CCS(=O)(=O)C3)C2=O)c2ccccc21)Nc1ccc(F)cc1 (centres undefined)	Mcl1-Bid inh 77.6, Mcl1-Noxa inh 78.5 (no result: Mcl-1 Bim block)
CC(/C=N/n1c(-c2ccc(Cl)cc2)n[nH]c1=S)=C\c1ccco1	Mcl1-Noxa inh 64
COc1cc(CN2CCC(C(=O)N3CCN(c4ccccc4F)CC3)CC2)cc(OC)c1O	Mcl1-Bid inh 51
Cc1sc2nc3c4ccccc4c(NCc4ccco4)nn3c(=O)c2c1C	Mcl1-Noxa inh 67
O=C(CSc1ncn[nH]1)Nc1ccc(S(=O)(=O)Nc2ncccn2)cc1	none
CCN(CCO)c1nc(SC)nc2c1sc1nc(-c3ccco3)c3c(c12)CCC3	Mcl1-Bid inh 52, Mcl1-Noxa inh 99
CCOc1cc(N2CCOCC2)c(OCC)cc1NC(=O)c1ccc(OC(C)C)cc1	none
Cc1ccnc(Nc2nc3ccccc3o2)n1	m-calpain inh 133
O=C(O)c1cccc(S(=O)(=O)Nc2ccc3[nH]c(=O)[nH]c3c2)c1	none (no result: Mcl-1 Bim block)
O=C(N/N=C/c1ccco1)c1ccc(N2CCCC2=O)cc1	Mcl1-Bid inh 93.4
Cc1ccc2nc(NC(=O)c3ccc(N4C(=O)CCC4=O)cc3)sc2c1	Mcl1-Noxa inh 58
O=C(Cc1c(F)cccc1Cl)Nc1ccon1	Mcl1-Bid inh 83
Cc1nnc(SCC(=O)Nc2cccc(S(=O)(=O)N(C)c3ccccc3)c2)s1	none
FC(F)(F)c1cccc(NCc2n[nH]c(=S)n2C2CCCCC2)c1	m-calpain inh 56
CC(C)CNC(=O)c1c(N)n(/N=C/c2ccccn2)c2nc3ccccc3nc12	Mcl1-Bid inh 55.9
COc1ccc(Cl)cc1C(Nc1cccnc1)c1ccc2cccnc2c1O (centres undefined)	Mcl1-Bid inh 97
CC1=C(C(=O)OCc2ccccc2)C(c2cccnc2)c2c(n(C)c(=O)n(C)c2=O)N1 (centres undefined)	none
O=[N+]([O-])c1ccc(Nc2ccc(Cl)cc2)nc1	TNF necrop inh 81.1
CC(C)=NNc1nc2c(c(=O)n(C)c(=O)n2C)n1CCc1ccccc1	none
CC1Cc2ccccc2N1S(=O)(=O)c1cccc(C(=O)N2CCN(c3ncccn3)CC2)c1 (centres undefined)	none
Cc1cc(C)c(S(=O)(=O)c2ccccc2)c(N2CCOCC2)n1	none
FC(F)(F)c1cccc(-c2ccn3ncnc3n2)c1	none
Oc1ccc(/C=N/N=C(c2ccccc2)c2ccccc2)c(O)c1O	Mcl1-Noxa inh 101.2
C=CCNCCCOc1ccc(Cl)cc1C(C)(C)C	none
Cc1ccc2cc(/C=N/NC(=O)CN3CCOCC3)c(Cl)nc2c1	Mcl1-Bid inh 74
Cc1c(Cc2ccccc2)sc(/N=C/c2c(O)ccc3ccccc23)c1C(N)=O	Mcl1-Bid inh 53
O=C(CCCN1C(=O)/C(=C/c2ccccc2Cl)SC1=S)NNC(=O)c1ccc(Cl)cc1Cl	m-calpain inh 52 (no result: Mcl-1 Bim block)
N#C/C(=C\c1cn[nH]c1-c1ccccc1)C(=O)NC1CCCCCC1	none
COC(=O)CCNC(=O)Cn1cnc2sc3c(c2c1=O)CCCC3	none
O=C(OC1Cn2c(=O)ccc(=O)n2C1)c1ccccc1	none
CCN(CC)c1ccc2cc(S(=O)(=O)c3ccc(C)cc3)c(=O)oc2c1	none
CN(C)c1ccc(C(=O)/C=C/c2ccccc2)cc1	none
CCCCN(CCCC)C(=O)CSc1nnc2n(C)c(=O)c3c4c(sc3n12)CCCC4	none
CCOCCCNC(=O)c1c(N)n(-c2ccc3c(c2)OCO3)c2nc3ccccc3nc12	none (no result: Mcl-1 Bim block)
COCCCNC(=O)c1c(N)n(-c2ccc3c(c2)OCO3)c2nc3ccccc3nc12	zVAD death inh 84 (no result: Mcl1-Bid inh, Mcl1-Noxa inh, m-calpain inh)
